The panel holds about 83,000 compounds, 20% with a hit somewhere; the sample as a whole holds those more often.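 In brief: 96-well plates, 48 h treatment, single concentration, percent growth endpoint.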 Calls of active or inactive are those of the source. How the source made its calls: active means growth percent below 10; inactive means the rest.
What follows are molecules tested on KM12 colon (assay: NCI-60 one-dose screen, 48 h (100 = growth as untreated, 0 = no growth, -100 = all killed)). Details: 10 µM.

**Q.** With `N#Cc1ncc(-c2cc(F)ccc2F)c(NC2CCCCCC2)n1` as the molecule, how does the growth read?
**A.** 36.4% (inactive)

**Q.** For `Cc1nnc2c3nnc(-c4ccc(Cl)cc4)n3c3ccccc3n12`, which growth is on record?
**A.** 103% (inactive)

**Q.** `O=CNc1c(Cl)cc2c(c1Cl)Cc1cc([N+](=O)[O-])ccc1-2` was tested. Which growth did it give?
**A.** 25.6% (inactive)

**Q.** For `O=C(Nc1ccc(OS(=O)(=O)Cc2ccccc2)cc1)C12CC3CC(CC(C3)C1)C2`, which growth is on record?
**A.** 42.4% (inactive)

**Q.** How did the growth turn out when `COc1cc(CSc2nc3ccc(C)cc3c(=O)n2Cc2ccccc2)cc(OC)c1OC` was run?
**A.** 25.3% (inactive)

**Q.** `CC(=O)[C@H]1CC[C@H]2[C@@H]3CC[C@@H]4CC=C(C=O)C[C@]4(C)[C@H]3CC[C@]12C` was tested. Which growth did it give?
**A.** 104% (inactive)

**Q.** With `O=[N+]([O-])c1ccc(Br)o1` as the molecule, how does the growth read?
**A.** 99.1% (inactive)

**Q.** With `CCc1nn2c(-c3cc(OC)c(OC)c(OC)c3)c(-c3cc(OC)c(OC)c(OC)c3)nc2s1` as the molecule, how does the growth read?
**A.** 100% (inactive)

**Q.** How did the growth turn out when `N#Cc1c2c([nH]c(=O)c1C(N)=O)CCCCC2` was run?
**A.** 106% (inactive)

**Q.** How did the growth turn out when `COC(=O)[C@]12CC[C@@H](C)[C@H](C)[C@@H]1C1=CC[C@@H]3[C@@]4(C)CC(=O)[C@H](O)[C@@]5(C)COC(=C45)C[C@@]3(C)[C@]1(C)CC2` was run?
**A.** -64.1% (active)

**Q.** Which growth does the source give for `C=CCNCCCN1C(=O)c2ccc3c4c(ccc(c24)C1=O)C(=O)N(CCCNCC=C)C3=O` here?
**A.** -69.3% (active)

**Q.** `COc1ccc(Cn2cc3c(c2-c2cc(OC)c(OC)c(OC)c2)CCc2cnoc2-3)cc1N` was tested. Which growth did it give?
**A.** 1.77% (active)

**Q.** How did the growth turn out when `Cc1ccc2nc(-c3ccc(OCC(=O)N=Nc4c(O)[nH]c5ccccc45)cc3)[nH]c2c1` was run?
**A.** 1.59% (active)

**Q.** Which growth does the source give for `COc1cc(OC)cc(-c2n/c(=C\c3c(O)[nH]c4ccc(OC)cc34)cc3c2=Nc2ccccc2-3)c1` here?
**A.** -49.8% (active)

**Q.** `O=c1ccc2nc(-c3ccccc3)nn(-c3ccccc3)c-2c1` was tested. Which growth did it give?
**A.** 63.1% (inactive)

**Q.** For `NS(=O)(=O)c1ccc(N2N=C(c3ccc(-c4ccccc4)cc3)CC2c2ccc(Cl)cc2)cc1` (stereo not drawn), which growth is on record?
**A.** 68.6% (inactive)

**Q.** With `O=C(NC1CCCC1)c1ccc(N2CCC(NCc3cccc(C(F)(F)F)c3)CC2)cc1` as the molecule, how does the growth read?
**A.** 84.5% (inactive)

**Q.** `COc1cc(OC)cc(-c2ccc(-c3ccc(C(=N)N)cn3)o2)c1` was tested. Which growth did it give?
**A.** -11.2% (active)

**Q.** How did the growth turn out when `COc1ccc(-c2oncc2-c2cc(OC)c3c(c2)OCO3)cc1` was run?
**A.** 31.3% (inactive)

**Q.** How did the growth turn out when `COc1cc2ccnc(C=O)c2cc1OC` was run?
**A.** 92.1% (inactive)

**Q.** `N#Cc1ccc(-n2cnc(NC(=O)[C@H]3CCN(C#N)C3)c2)cc1` was tested. Which growth did it give?
**A.** 8.31% (active)

**Q.** Which growth does the source give for `Oc1ccccc1-c1nnc(Cn2c(Cc3cccc4ccccc34)nc3ccccc32)o1` here?
**A.** 98.8% (inactive)

**Q.** With `Fc1ccc(Nc2ccnc(N3CCN(c4ccnc5cc(Cl)ccc45)CC3)n2)cc1` as the molecule, how does the growth read?
**A.** 42.1% (inactive)

— PubChem BioAssay (NCI)
